Values joined by “and” are separate entries in the source; they are usually repeats but may differ in a detail not shown here. Equal values may be shown once. About 83,000 compounds went through this panel and 20% of them were active in at least one assay; those are over-represented in the sample as a whole.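 Values shown are percent growth following 48 h exposure of cells in 96-well plates to a single concentration of compound; below 10 was considered active.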 Active and inactive are the calls of the source.
Legend:
Test in all cases: NCI-60 one-dose screen, 48 h (100 = growth as untreated, 0 = no growth, -100 = all killed)
DU-145 prostate = details: 10 µM
K-562 leukemia = details: 10 µM
MALME-3M melanoma = details: 10 µM
MDA-MB-231 breast = details: 10 µM
RXF 393 renal = details: 10 µM
SF-268 CNS = details: 10 µM
SF-295 CNS = details: 10 µM
SF-539 CNS = details: 10 µM
UACC-257 melanoma = details: 10 µM
M14 melanoma = details: 10 µM
HCT-15 colon = details: 10 µM
HT29 colon = details: 10 µM
SNB-19 CNS = details: 10 µM
U251 CNS = details: 10 µM
PC-3 prostate = details: 10 µM
UACC-62 melanoma = test system: UACC-62 melanoma
LOX IMVI melanoma = details: 10 µM
SK-MEL-5 melanoma = details: 10 µM
SK-MEL-28 melanoma = details: 10 µM
SNB-75 CNS = details: 10 µM

Measured: growth

O=C(Nc1cc(-c2ccccc2)[nH]n1)c1ccc(Cl)cc1
inactive: DU-145 prostate 77.6% | K-562 leukemia 61.1% | MALME-3M melanoma 92.6% | MDA-MB-231 breast 114% | RXF 393 renal 32.4% | SF-268 CNS 74.2% | SF-295 CNS 71.2% | SF-539 CNS 66.2% | UACC-257 melanoma 77.9% | M14 melanoma 64.4% | HCT-15 colon 61.4% | HT29 colon 67.2% | SNB-19 CNS 65.2% | U251 CNS 70.2% | PC-3 prostate 75.9% | UACC-62 melanoma; 10 µM unless noted 79.7% | LOX IMVI melanoma 89.5%

COc1cc2cc(OC(C)=O)c3cc4c(cc3c2c(OC)c1OC)OCO4
inactive: DU-145 prostate 98.8% | K-562 leukemia 107% | MALME-3M melanoma 98.4% | MDA-MB-231 breast 108% | RXF 393 renal 94.6% | SF-268 CNS 97.9% | SF-295 CNS 93% | SF-539 CNS 103% | UACC-257 melanoma 105% | M14 melanoma 96.5% | HCT-15 colon 99.7% | HT29 colon 101% | SNB-19 CNS 105% | U251 CNS 103% | PC-3 prostate 94.7% | SK-MEL-5 melanoma 99.5% | UACC-62 melanoma; 10 µM unless noted 103% | LOX IMVI melanoma 94.9% | SK-MEL-28 melanoma 105%

C#C[C@H]1CCCCCC1O (some centres not stated)
inactive: DU-145 prostate 110% | K-562 leukemia 101% | MALME-3M melanoma 104% | MDA-MB-231 breast 102% | RXF 393 renal 103% | SF-268 CNS 105% | SF-295 CNS 108% | SF-539 CNS 106% | UACC-257 melanoma 107% | M14 melanoma 107% | HCT-15 colon 114% | HT29 colon 107% | SNB-19 CNS 106% | U251 CNS 99.7% | PC-3 prostate 90.1% | SK-MEL-5 melanoma 98.1% | UACC-62 melanoma; 10 µM unless noted 100% | LOX IMVI melanoma 97% | SK-MEL-28 melanoma 122%

Oc1ccc(N=Nc2ccc(Br)cc2)c(O)c1
active: DU-145 prostate -11.8% | K-562 leukemia 6.18% | RXF 393 renal -58.3% | SF-539 CNS -18.6% | M14 melanoma -19.2%
inactive: MALME-3M melanoma 36.2% | MDA-MB-231 breast 41.9% | SF-268 CNS 30.8% | SF-295 CNS 15.4% | UACC-257 melanoma 20.6% | HCT-15 colon 21.2% | HT29 colon 93.5% | SNB-19 CNS 38.5% | U251 CNS 16.8% | PC-3 prostate 17% | SK-MEL-5 melanoma 11.1% | UACC-62 melanoma; 10 µM unless noted 39.4% | LOX IMVI melanoma 51.9% | SK-MEL-28 melanoma 51.2%

CC(=O)c1cc2c(cc1F)C(C)(C)CCC2(C)C
inactive: DU-145 prostate 108% | K-562 leukemia 96.2% | MALME-3M melanoma 123% | MDA-MB-231 breast 103% | RXF 393 renal 113% | SF-268 CNS 95.4% | SF-295 CNS 120% | SF-539 CNS 96.2% | UACC-257 melanoma 96.3% | M14 melanoma 98.9% | HCT-15 colon 100% | SNB-75 CNS 84.8% | SNB-19 CNS 102% | U251 CNS 104% | PC-3 prostate 95.6% | SK-MEL-5 melanoma 102% | UACC-62 melanoma; 10 µM unless noted 97.1% | LOX IMVI melanoma 96% | SK-MEL-28 melanoma 107%

O=c1cc(-c2ccccc2)oc2c1ccc1ccccc12
inactive: DU-145 prostate 102% | K-562 leukemia 102% | MALME-3M melanoma 146% | MDA-MB-231 breast 88.4% | RXF 393 renal 90.8% | SF-268 CNS 101% | SF-295 CNS 98% | SF-539 CNS 81.2% | UACC-257 melanoma 97.3% | M14 melanoma 98.9% | HCT-15 colon 97.7% | SNB-75 CNS 71.4% | SNB-19 CNS 75.5% | U251 CNS 83.8% | PC-3 prostate 84% | SK-MEL-5 melanoma 79.6% | UACC-62 melanoma; 10 µM unless noted 85.6% | LOX IMVI melanoma 89.3% | SK-MEL-28 melanoma 99.3%

CC(=O)c1sc2c(c1OC(=O)c1ccc(Cl)cc1Cl)c(=O)n(-c1ccccc1)c(=S)n2-c1ccccc1
inactive: DU-145 prostate 44.1% | SF-268 CNS 18.9% | UACC-257 melanoma 49% | SNB-19 CNS 16.3% | SK-MEL-5 melanoma 42.7% | UACC-62 melanoma; 10 µM 29.4%
active: K-562 leukemia 0.912% | MALME-3M melanoma -79.2% | MDA-MB-231 breast -41.5% | RXF 393 renal 6.34% | SF-295 CNS -32.1% | SF-539 CNS -39.6% | M14 melanoma -76.1% | HCT-15 colon 3.9% | HT29 colon -23.9% | U251 CNS 1.6% | UACC-62 melanoma; 100 µM -11.6% and -45.7% | LOX IMVI melanoma -18.9%

NC(=O)N/N=C\c1ccco1
inactive: DU-145 prostate 131% | K-562 leukemia 100% | MALME-3M melanoma 114% | MDA-MB-231 breast 110% | RXF 393 renal 109% | SF-268 CNS 112% | SF-295 CNS 132% | SF-539 CNS 109% | UACC-257 melanoma 85.1% | M14 melanoma 104% | HCT-15 colon 107% | HT29 colon 103% | SNB-19 CNS 102% | U251 CNS 101% | PC-3 prostate 104% | SK-MEL-5 melanoma 107% | UACC-62 melanoma; 10 µM unless noted 103% | LOX IMVI melanoma 102% | SK-MEL-28 melanoma 116%

CC(=O)N(C)c1ccc([N+](=O)[O-])cc1
inactive: DU-145 prostate 122% | K-562 leukemia 111% | MALME-3M melanoma 144% | MDA-MB-231 breast 102% | RXF 393 renal 102% | SF-268 CNS 116% | SF-295 CNS 107% | SF-539 CNS 106% | UACC-257 melanoma 110% | M14 melanoma 108% | HCT-15 colon 102% | HT29 colon 102% | SNB-19 CNS 97.5% | PC-3 prostate 93.5% | SK-MEL-5 melanoma 103% | UACC-62 melanoma; 10 µM unless noted 104% | LOX IMVI melanoma 98.4% | SK-MEL-28 melanoma 114%

COc1ccc(Oc2c(I)cc(CC(NC(C)=O)C(=O)O)cc2I)cc1 (configuration not stated)
inactive: DU-145 prostate 107% | K-562 leukemia 63.9% | MALME-3M melanoma 88.4% | MDA-MB-231 breast 78.8% | RXF 393 renal 88.6% | SF-268 CNS 91.7% | SF-295 CNS 62.3% | SF-539 CNS 111% | UACC-257 melanoma 83.8% | M14 melanoma 80.8% | HCT-15 colon 96.6% | HT29 colon 85.2% | SNB-75 CNS 87.1% | U251 CNS 86.5% | PC-3 prostate 69.5% | SK-MEL-5 melanoma 60.7% | UACC-62 melanoma; 10 µM unless noted 73.5% | LOX IMVI melanoma 70% | SK-MEL-28 melanoma 103%

CCOc1ccc(/C=C/C(=O)c2ccccc2)cc1
inactive: DU-145 prostate 95.1% | K-562 leukemia 71.5% | MALME-3M melanoma 108% | MDA-MB-231 breast 114% | RXF 393 renal 53.4% | SF-268 CNS 85.6% | SF-295 CNS 111% | SF-539 CNS 105% | UACC-257 melanoma 97.7% | M14 melanoma 99.7% | HCT-15 colon 92.4% | HT29 colon 96.1% | SNB-19 CNS 92.2% | U251 CNS 86.7% | PC-3 prostate 73.7% | SK-MEL-5 melanoma 99.6% | UACC-62 melanoma; 10 µM unless noted 88.9% | LOX IMVI melanoma 93.5% | SK-MEL-28 melanoma 100%

O=C(c1ccccc1)C1CCC1
inactive: DU-145 prostate 117% | K-562 leukemia 99.3% | MALME-3M melanoma 117% | MDA-MB-231 breast 98.3% | RXF 393 renal 109% | SF-268 CNS 100% | SF-295 CNS 104% | SF-539 CNS 103% | UACC-257 melanoma 102% | M14 melanoma 108% | HCT-15 colon 99.7% | HT29 colon 85.4% | SNB-19 CNS 103% | PC-3 prostate 90.4% | SK-MEL-5 melanoma 107% | UACC-62 melanoma; 10 µM unless noted 94% | LOX IMVI melanoma 106%

Cc1cc(N)ccc1-c1ccc(N)cc1C
inactive: DU-145 prostate 110% | K-562 leukemia 106% | MALME-3M melanoma 120% | MDA-MB-231 breast 106% | RXF 393 renal 108% | SF-268 CNS 103% | SF-295 CNS 99.2% | SF-539 CNS 93.8% | UACC-257 melanoma 80.7% | M14 melanoma 94.7% | HCT-15 colon 97.6% | HT29 colon 102% | SNB-19 CNS 107% | U251 CNS 110% | PC-3 prostate 73.8% | SK-MEL-5 melanoma 99.7% | UACC-62 melanoma; 10 µM unless noted 104% | LOX IMVI melanoma 88.2% | SK-MEL-28 melanoma 104%

CN(C)C(C)(C)CC(C)(C)C
inactive: DU-145 prostate 99.5% | K-562 leukemia 96.5% | MALME-3M melanoma 94.2% | MDA-MB-231 breast 101% | RXF 393 renal 103% | SF-268 CNS 103% | SF-295 CNS 104% | SF-539 CNS 94.1% | UACC-257 melanoma 117% | M14 melanoma 105% | HCT-15 colon 100% | HT29 colon 119% | SNB-19 CNS 105% | U251 CNS 107% | SK-MEL-5 melanoma 105% | UACC-62 melanoma; 10 µM unless noted 105% | LOX IMVI melanoma 100% | SK-MEL-28 melanoma 109%

CCOC(=O)C(=O)C=P(c1ccccc1)(c1ccccc1)c1ccccc1
inactive: DU-145 prostate 103% | K-562 leukemia 107% | MALME-3M melanoma 102% | MDA-MB-231 breast 99.2% | RXF 393 renal 106% | SF-268 CNS 97.9% | SF-295 CNS 97.8% | SF-539 CNS 103% | UACC-257 melanoma 111% | M14 melanoma 109% | HCT-15 colon 102% | HT29 colon 106% | SNB-19 CNS 109% | U251 CNS 107% | PC-3 prostate 96.4% | SK-MEL-5 melanoma 102% | UACC-62 melanoma; 10 µM unless noted 107% | LOX IMVI melanoma 92.8% | SK-MEL-28 melanoma 110%

CCOC(=O)/C(=C/c1ccc(OC)cc1)N(CC)CC
inactive: DU-145 prostate 102% | K-562 leukemia 102% | MALME-3M melanoma 108% | MDA-MB-231 breast 107% | RXF 393 renal 107% | SF-268 CNS 100% | SF-295 CNS 101% | SF-539 CNS 108% | UACC-257 melanoma 103% | M14 melanoma 107% | HCT-15 colon 112% | HT29 colon 109% | SNB-19 CNS 103% | U251 CNS 99.1% | PC-3 prostate 95.4% | SK-MEL-5 melanoma 99.7% | UACC-62 melanoma; 10 µM unless noted 102% | LOX IMVI melanoma 97.7% | SK-MEL-28 melanoma 112%

— PubChem BioAssay (NCI)
